The list is not random: actives were taken first. Their share in the collection is about 6.2%.
RORgamma inh = inhibitors of mouse ROR gamma transcriptional activity | Drosophila S2 Gal4-RORgamma UAS-luciferase reporter, 20 h | AID 2551 | Potency, µM (series often up to 53.6 µM), for inactives: at the highest dose activity change, negative = inhibition, actives largely listed as inhibitors | 310,000 tested, 5.4% active; also: nearly all actives have a fitted effect of over 60% in size
Target sequence (P51450 whole entry, looked up, the tested form may be a part): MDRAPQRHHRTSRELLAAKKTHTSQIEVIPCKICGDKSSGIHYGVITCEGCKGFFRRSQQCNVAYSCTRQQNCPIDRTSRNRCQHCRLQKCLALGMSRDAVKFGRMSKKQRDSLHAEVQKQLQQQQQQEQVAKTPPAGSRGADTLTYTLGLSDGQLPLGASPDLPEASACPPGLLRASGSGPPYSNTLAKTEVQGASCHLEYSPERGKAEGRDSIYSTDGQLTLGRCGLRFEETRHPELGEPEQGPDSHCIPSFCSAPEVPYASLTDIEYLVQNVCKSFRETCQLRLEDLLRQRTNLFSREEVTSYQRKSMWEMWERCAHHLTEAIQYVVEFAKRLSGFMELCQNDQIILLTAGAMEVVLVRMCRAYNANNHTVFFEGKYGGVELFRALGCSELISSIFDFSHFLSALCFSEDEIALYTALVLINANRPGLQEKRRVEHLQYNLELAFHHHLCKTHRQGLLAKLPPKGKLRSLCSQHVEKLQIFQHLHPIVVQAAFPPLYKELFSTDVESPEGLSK
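Luminescence from a UAS-regulated Photinus luciferase reporter in stably transfected Drosophila Schneider cells is measured; decreased signal marks ROR gamma inhibition. Fusion expression is induced by 700 uM copper sulfate for 20 hr.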
Luc counter = counter-screen: inhibitors of Kinase-Glo firefly luciferase. Q27757. Kinase-Glo luciferase, ATP luminescence, 8 min. Potency, µM (top dose mostly 38.3 µM), inactives show at the highest dose activity change, negative = inhibition, hits mostly inhibitors. 200,000 tested, 0.28% active; also: nearly all actives have a fitted effect of over 60% in size
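Compounds were added to a substrate mix at pH 7.2 (50 mM imidazole, 10 uM ATP, within the enzyme's linear range), followed by Kinase-Glo detection reagent; luminescence was measured after 8 minutes at ambient temperature.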
Gal4-VP16 FLuc = Gal4-VP16 reporter inhibition counter-screen; Potency, µM (top dose mostly 53.6 µM), for inactives: top-dose activity, negative = inhibition, hits mostly inhibitors; 310,000 tested, 3.5% active; Drosophila S2 Gal4-VP16 UAS-luciferase, luminescence, 20 h; AID 2546;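 also: Gal4-VP16 expression switched on by copper sulfate through the metallothionein promoter; nearly all actives have a fitted effect of over 50% in size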
An asterisk follows results filed as active; ? = inconclusive; . = not tested or not shown; ! = not confirmed by another sample; [ ] = remark or other dose. Calls follow the shape of the dose curve; as a rule, active = well fitted curve in the direction sought with a large enough effect; inconclusive = small, poorly fitted or top-dose-only effect, or another doubt; inactive = no such curve, though single readings can be large; an effect the other way counts as inactive or inconclusive. % is scaled to controls: 0 for no effect and ±100 for the full control effect; potency is read from the fitted curve at half-maximal effect.

SMILES	RORgamma inh	Luc counter	Gal4-VP16 FLuc
CNC(=O)CSc1nnc(NC(=O)C2CC(=O)N(c3ccccc3OC)C2)s1 (stereo unspecified)	-15%	.	-13%
CC(C)(C)C1CCc2c(C(=O)N/N=C/c3cccs3)csc2C1 (stereo unspecified)	?	5%	-22%
Clc1ccc(/C=N/Nc2nnc(-c3ncc[nH]3)c3ccccc23)cc1	1.3µM*	-8%	3.2µM*
COCCOC(=O)c1ccc(NC(=O)COc2ccc([N+](=O)[O-])cc2)cc1	11%	-1%	-2%
CC(=O)N1CCc2cc(Br)cc(S(=O)(=O)N3CCC(C(=O)O)CC3)c21	-4%	.	-5%
Nc1ccccc1C(=O)/C=C/c1ccc2c(c1)OCO2	?	10µM*!	?
CCSc1nnc(NC(=O)CSc2ncccn2)s1	-9%[0.365 µM]	-3%	.
Cc1c(Cl)ccc(S(=O)(=O)N2CCN=C2c2ccccc2)c1Cl	23%	0%	3%
Cc1ccc(CN=C(N)Nc2nc(C)cc(C)n2)cc1	1%	1%	-2%
CCCCCCCCCCCCCC/C(C(=O)O)=C(\C)C(=O)O	35%	.	-10%
O=C(CSc1ncnc2c1oc1ccccc12)NCc1ccco1	?	-6%	20µM*
CCN(CC)CCC(c1ccc(N(C)C)cc1)c1c(OC)cc(OC)c2c1OC(=O)CC2c1ccc(OC)cc1 (stereo unspecified)	12%	.	1%
CCc1cc(=O)oc2cc(OC(C)C(=O)NCc3ccccn3)ccc12 (stereo unspecified)	-28%	.	-6%
Cc1c(/C=N\NC(=O)c2cccc(F)c2)cnn1C	-1%	-10%	16%
Cc1c(NC(=O)CSc2ncnc3ccccc23)c(=O)n(-c2ccccc2)n1C	1%	8%	-7%
Cc1ccc(C)c(SCC(=O)OC/C(O)=C(\C#N)c2nc3ccccc3[nH]2)c1	10µM*	-4%	?
CC(C)(C)C(=O)NCC12C=CC(O1)C1C(=O)N(c3ccccc3)C(=O)C12 (stereo unspecified)	?	4%	?
Cc1ccc(Cn2ccc(O)c(Cc3ccccc3)c2=O)cc1	3%	2%	3%
CNC(=S)N/N=C/c1c(C)nn(-c2cccc(Cl)c2)c1Cl	2µM*	0%	1.3µM*
O=C(Nc1ccc(NC(=O)c2ccccc2Cl)cc1)c1cccnc1	-10%	.	2%
O=C(CCOc1ccc(F)cc1)Nc1nccs1	8%	.	7%
O=C(CSc1nc(-c2ccccc2)c(-c2ccccc2)[nH]1)NCc1ccco1	10µM*	-4%	?
O=C(CCNc1ccc(F)cc1)c1ccco1	11µM*	-6%	?
NNC(=O)c1cc(-c2ccc(N)cc2)nc2ccc(Br)cc12	10µM*	.	?
S=c1nc(C2CCCCC2)[nH]c2ccccc12	0.63µM*	-4%	8.9µM*
Fc1ccc(C2=CC(c3ccco3)n3ncnc3N2)cc1 (stereo unspecified)	-27%	3%	1%
N#CCc1ccc(NC(=O)c2ccc(CN3CCc4ccccc4C3)cc2)cc1	17%	.	0%
CCN(C(=S)NCc1ccccc1)c1ccccc1	14µM*	1%	-8%
O=C(O)c1ccc(-n2c(-c3ccc(Br)cc3)n[nH]c2=S)cc1	2%	0%	2%
O=C(O)c1ccccc1-c1ccccc1C(=O)c1ccccc1	.	-7%[7.66 µM]	.
